# In PubChem BioAssay AID1259417 (TB Discovery Research, Infectious Disease Research Institute, 2018):
# Screen size: about 1,100 compounds; about 760 (69%) were called active. No rule for the calls is given here. So high a share suggests a set chosen from earlier hits. The list shows a part of the results.
# Test: M. tuberculosis growth inhibition, HTS (AID 1259417);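 also: bacteria grown with compound for 5 days at 37 °C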
# Conditions: stronger effect = higher value, concentration not given here
# [1] = M. tuberculosis DsRed fluorescence growth inhibition
# [2] = M. tuberculosis growth inhibition
SMILES,inhibition [1],inhibition [2] [%]
CCOC(=O)COc1ccc2cc(-c3ccc(OC)c(OC)c3)c(=O)oc2c1,43.5% (active),53.6
CCc1ccc(Oc2nc([N+](=O)[O-])nn2C)cc1,98% (active),95.4
CC(C(=O)Oc1cccc2cccnc12)N1C(=O)C2C3C=CC(C4CC34)C2C1=O (centres undefined),100% (active),101
Clc1ccc(COc2ccc3ccccc3c2CNCc2cccnc2)c(Cl)c1,73.9% (active),65.8
Cc1coc2c1C(=O)C(=O)c1c-2ccc2c1CCCC2(C)C,96.6% (active),98.4
CC(C)(C)n1cnc2cc(NC(=O)c3ccc(Cl)cc3)ccc21,19.9% (inactive),28.4
COC(=O)CSc1nc(N2CCCCC2)c2c(c1C#N)CCCC2,26.1% (active),78.9
CCOC(=O)c1c(-c2ccc(OC)c(OC)c2)csc1NC(=O)c1cccc(OC)c1OC,4.18% (inactive),-8.63
O=C1CC(c2ccc(Cl)cc2)CC2=C1C(c1ccc(C(F)(F)F)cc1)Nc1ccccc1N2 (centres undefined),-1.45% (inactive),-10.1
COc1ccc(-c2c(C)oc3cc(OCC(=O)OC(C)C)ccc3c2=O)cc1OC,13.8% (active),67.7
CCC(=O)Nc1nnc(-c2ccc(C)cc2C)o1,0.727% (inactive),13.4
CCOC(=O)COc1ccc2c(C#N)c3ccccn3c2c1,-0.849% (inactive),22.1
Cc1ccc(-c2csc(-c3ccc(O)cc3)n2)cc1,3.54% (inactive),28.7
CCOC(=O)c1c(NC(=O)c2cccc([N+](=O)[O-])c2)sc(CC)c1-c1ccccc1,4.19% (inactive),-29.7
CCOC(=O)CNC(=O)CSc1nc(-c2ccccc2)ns1,85.8% (active),65.5
Cc1ccc(-c2nnc(N3CCN(C(=O)c4ccco4)CC3)c3ccccc23)cc1,3.3% (inactive),-1.04
CCC(Sc1nc2ccccc2o1)C(=O)Nc1nnc(C)s1 (centres undefined),92.7% (active),96.2
CCOC(=O)c1c(NC(=O)C2COc3ccccc3O2)sc2c1CC(C)(C)NC2(C)C (centres undefined),29.1% (inactive),-2.75
CCOC(=O)COc1ccc2c(C)c(CC(=O)OC)c(=O)oc2c1,11.2% (active),54.4

SMILES,inhibition [1],inhibition [2] [%]
CCC(C)NCCCOc1ccc(Cl)c2ccccc12 (centres undefined),97.1% (active),89.4
CCOc1ccc(OCC(=O)Nc2cc(C)cc(C)c2)cc1,2.08% (active),38.4
Clc1ccc(SCCCn2ccnc2)cc1,100% (active),99.6
CCCC1(O)CC(c2ccc(Cl)cc2)NC(c2ccc(Cl)cc2)C1C (centres undefined),8.53% (inactive),-21.7
CCn1ccnc1CN(C)Cc1cn(-c2cc(C)ccc2C)nc1-c1ccccc1,16.9% (inactive),8.97
CC12CC3CC(C)(C1)CC(CNCc1ccccc1O)(C3)C2,98.9% (active),99.3
Cc1cc(OCCCn2ccnc2)ccc1Cl,98.9% (active),99.6
CC1=NN(c2nc(-c3ccc(Cl)cc3)cs2)C(=O)C1C (centres undefined),4.11% (inactive),7.17
Fc1ccc(Nc2nc(-c3ccccn3)cs2)cc1,93.9% (active),94.1
Cn1nc([N+](=O)[O-])nc1Sc1nnc(-c2cccnc2)o1,87.1% (active),91.2
CC(C)(C)c1ccc(-n2c(=O)[nH]c3c(C(N)=O)nc(CCc4ccccc4)nc32)cc1,2.16% (inactive),-28.9
COc1ccc(-c2c(C)[nH]n3c(=O)c(Cc4ccccc4)c(C)nc23)cc1,96.2% (active),81.3
Oc1ccc(CNc2ccccc2O)cc1,98.3% (active),97.3
COc1ccc(C)cc1NC(=O)c1ccc(Cc2ccc(C)cc2)o1,98.3% (active),101
CC(C)(C)c1cc(Cl)c(O)c(NC(=S)NC(=O)c2cccc3ccccc23)c1,80.4% (active),78.3
O=[N+]([O-])c1ccc(/C=N/n2c(CO)nc3ccccc32)s1,96.6% (active),97.7
CCOC(=O)C(Oc1ccc2oc(C)c(C(=O)OC)c2c1)c1ccccc1 (centres undefined),-0.568% (inactive),-19.6
O=C(CSc1nc2cc(Cl)ccc2o1)NCCc1ccccc1,85.8% (active),53
O=C(CC12CC3CC(CC(C3)C1)C2)Nc1ccc2ccccc2c1,99.1% (active),96.6

SMILES,inhibition [1],inhibition [2] [%]
COc1cccc(-n2nnnc2S(=O)(=O)Cc2ccccc2)c1,100% (active),101
COc1cccc(-c2nnc(NC(=O)C=Cc3cccs3)o2)c1,-4.21% (inactive),4.98
CC(=O)c1cccc(Nc2cc(C)nc3c2ccc2ccccc23)c1,10.9% (inactive),-33.8
Cn1c(NC(=O)c2ccccc2)nc2ccccc21,98.3% (active),99.7
CCOC(=O)COc1ccc2c(c1)c(C(=O)OCC)c(C)n2CC,51.2% (active),69.6
Cc1ccc(Sc2ccc(C=O)o2)cc1,-0.277% (inactive),24.1
Cc1ccccc1Nc1nc(NCc2ccco2)c2ccccc2n1,-6.74% (inactive),-22.5
Cc1ccccc1C(=O)Nc1nnc(-c2ccc(F)cc2)o1,75.4% (active),84.5
Cc1ccc(S(=O)(=O)Nc2ccc(NC(=O)Nc3cccc(C(F)(F)F)c3)cc2)cc1,1.5% (inactive),-12.5
CCOC(=O)C=CC(=O)Nc1nc(-c2ccccc2)cs1,41.3% (active),56
CCc1nc2ccccc2n1CC(O)COc1ccc(I)cc1 (centres undefined),99.5% (active),100
O=C(Nc1ccc(S(=O)(=O)N2CCC(c3nc4ccccc4[nH]3)CC2)cc1)c1cccc(Cl)c1,0.997% (inactive),-16
Cc1cc(OCCCCn2ccnc2)ccc1C(C)C,99.8% (active),98.9
CCOC(=O)CSc1nnc(-c2cccc(Br)c2)o1,67.1% (active),85.8
Cn1nc([N+](=O)[O-])nc1Oc1ccc(C(C)(C)C)cc1,96.8% (active),94.8
COc1cccc(N2CCN(Cc3nc(N)nc(Nc4ccc(C)c(C)c4)n3)CC2)c1,29.6% (active),48.8
C=CCn1c(O)c(C2=c3ccccc3=NC2=O)sc1=N,-9.61% (inactive),14.7
Cc1ccc2sc(N(CCCn3ccnc3)C(=O)c3ccco3)nc2c1C,98.6% (active),98.1
O=C(CSc1nnc(Cc2ccccc2)o1)Nc1nccs1,1.22% (inactive),-3.79
